Laboratory results taken from PubChem BioAssay (Tox21).
Results filed as inconclusive are left out. A call without a number means that no potency is given here. Calls of active or inactive are those of the source. Calls come from the whole dose curve; as a rule, active = well fitted cell-killing curve with a large enough effect in the repeat runs; inconclusive = weak or mixed curves, or effect the other way; inactive = no such curve, though single readings can be large or run the other way.

Test: qHTS assay to identify small molecule antagonists of the glucocorticoid receptor (GR) signaling pathway - cell viability counter screen (AID 720693); note: nearly all actives have a fitted effect of over 55% in size
Conditions: GR-bla HeLa viability, CellTiter-Glo luminescence, 18 h, with 5 nM dexamethasone present; series mostly up to 58.5 µM

SMILES	Potency
O=CNNC=O	inactive
Nc1ccn([C@H]2CS[C@@H](CO)O2)c(=O)n1	inactive
CC(C)(C)NCC(O)COc1cccc2c1C[C@H](O)[C@H](O)C2 (stereo partly specified)	inactive
O=C(NS(=O)(=O)/C=C/c1ccccc1)c1ccc(F)cc1Cl	inactive
CC(C)C(=O)OCCOc1ccccc1	inactive
CCC(=O)OCc1ccc(OC)cc1	inactive
Cc1ccc2c(c1)CCCN2	inactive
CCCCC[C@H](O)/C=C/[C@H]1[C@H](O)CC(=O)[C@@H]1C/C=C\CCCC(=O)O	inactive
CCCCOC(=O)CCCCC(=O)OCCCC	inactive
CCCCCCCCCCCCCCCC(=O)OCC	inactive
O=C1[C@@H]2[C@H]3CC[C@H](C3)[C@@H]2C(=O)N1CCCCN1CCN(c2ncccn2)CC1	inactive
FC(F)(F)C(F)(F)C(F)(F)C(F)(F)CCI	inactive
SCCc1cnccn1	inactive
C=CC(=O)NC(C)C	inactive
CCCCCCCC(=O)OCCCCCC	inactive
Nc1ccc(NC(=O)c2ccc(N)cc2)cc1	inactive
COc1ccc(C)cc1	inactive
CN=C(N)NC(=O)Nc1c(C)cccc1C	inactive
CC1=CC[C@@]23C[C@@H]1C(C)(C)[C@@H]2CC[C@H]3C	inactive

SMILES	Potency
CCN(CC)C(=O)/C(C#N)=C/c1cc(O)c(O)c([N+](=O)[O-])c1	inactive
Cc1ccc(Cl)cc1N	inactive
c1ccc(CCCc2ccncc2)cc1	inactive
C=CC(=O)O	inactive
Nc1ccc(S(=O)(=O)NCc2ccccc2)cc1	inactive
CCN(CC)CCOc1ccccc1C(=O)CCc1ccccc1	inactive
O=[N+]([O-])c1ccc2ncccc2c1	inactive
CCCCCCOC(=O)CCCCC	inactive
O=c1[nH][nH]c(=O)c2cc([N+](=O)[O-])ccc12	inactive
CCCCCCCC(=O)Oc1c(Br)cc(C#N)cc1Br	inactive
CC(C)(C)S	inactive
COc1ccc(/C=C/C(=O)c2ccc(OC)cc2OC)cc1	inactive
Nc1nc(-c2ccc([N+](=O)[O-])cc2)cs1	inactive
CC(C)Cc1ccc(CC(=O)O)cc1	inactive
O=c1[nH]c2cc(C(F)(F)F)c(N3CCOCC3)cc2n(CP(=O)(O)O)c1=O	inactive
CCOC(=O)c1ccc(NC(=O)CN2CCCCC2)cc1	inactive
COC(CC(C)CCCC(C)(C)O)OC (stereo unspecified)	inactive
O=C(O)CCS	inactive

Test: qHTS assay for identifying genotoxic compounds that show differential cytotoxicity against isogenic chicken DT40 cell lines with known DNA damage response pathways - wild type cell line (AID 743012); note: nearly all actives have a fitted effect of over 60% in size; note: potency is the fitted concentration of half-maximal effect
Conditions: DT40 wild type chicken cells viability, CellTiter-Glo, 40 h; series mostly up to 68.4 µM
In short: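 First, wild type DT40 cells were plated at 300 per well and equilibrated about 0.5 h at 37 C/5% CO2. Next, compounds in DMSO were added and exposure lasted 40 h. Finally, CellTiter-Glo was added for 30 min at room temperature and luminescence recorded.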

SMILES	Potency
O=CNNC=O	inactive
Nc1ccn([C@H]2CS[C@@H](CO)O2)c(=O)n1	inactive
CC(C)(C)NCC(O)COc1cccc2c1C[C@H](O)[C@H](O)C2 (stereo partly specified)	inactive
O=C(NS(=O)(=O)/C=C/c1ccccc1)c1ccc(F)cc1Cl	inactive
CC(C)C(=O)OCCOc1ccccc1	inactive
CCC(=O)OCc1ccc(OC)cc1	inactive
Cc1ccc2c(c1)CCCN2	inactive
CCCCC[C@H](O)/C=C/[C@H]1[C@H](O)CC(=O)[C@@H]1C/C=C\CCCC(=O)O	inactive
CCCCOC(=O)CCCCC(=O)OCCCC	inactive
CCCCCCCCCCCCCCCC(=O)OCC	inactive
O=C1[C@@H]2[C@H]3CC[C@H](C3)[C@@H]2C(=O)N1CCCCN1CCN(c2ncccn2)CC1	inactive
FC(F)(F)C(F)(F)C(F)(F)C(F)(F)CCI	inactive
SCCc1cnccn1	inactive
C=CC(=O)NC(C)C	inactive
CCCCCCCC(=O)OCCCCCC	inactive
Nc1ccc(NC(=O)c2ccc(N)cc2)cc1	inactive
COc1ccc(C)cc1	inactive
CN=C(N)NC(=O)Nc1c(C)cccc1C	inactive
CC1=CC[C@@]23C[C@@H]1C(C)(C)[C@@H]2CC[C@H]3C	inactive

SMILES	Potency
CCN(CC)C(=O)/C(C#N)=C/c1cc(O)c(O)c([N+](=O)[O-])c1	inactive
Cc1ccc(Cl)cc1N	inactive
c1ccc(CCCc2ccncc2)cc1	inactive
C=CC(=O)O	inactive
Nc1ccc(S(=O)(=O)NCc2ccccc2)cc1	inactive
CCN(CC)CCOc1ccccc1C(=O)CCc1ccccc1	11.9 µM (active)
O=[N+]([O-])c1ccc2ncccc2c1	inactive
CCCCCCOC(=O)CCCCC	inactive
O=c1[nH][nH]c(=O)c2cc([N+](=O)[O-])ccc12	inactive
CCCCCCCC(=O)Oc1c(Br)cc(C#N)cc1Br	inactive
CC(C)(C)S	inactive
COc1ccc(/C=C/C(=O)c2ccc(OC)cc2OC)cc1	10.6 µM (active)
Nc1nc(-c2ccc([N+](=O)[O-])cc2)cs1	inactive
CC(C)Cc1ccc(CC(=O)O)cc1	inactive
O=c1[nH]c2cc(C(F)(F)F)c(N3CCOCC3)cc2n(CP(=O)(O)O)c1=O	inactive
CCOC(=O)c1ccc(NC(=O)CN2CCCCC2)cc1	11.9 µM (active)
COC(CC(C)CCCC(C)(C)O)OC (stereo unspecified)	inactive
O=C(O)CCS	inactive

Test: qHTS assay for identifying genotoxic compounds that show differential cytotoxicity against isogenic chicken DT40 cell lines with known DNA damage response pathways - Rev3 mutant cell line (AID 743014); note: nearly all actives have a fitted effect of over 55% in size; note: potency is the fitted concentration of half-maximal effect
Conditions: chicken DT40 Rev3-/- viability, CellTiter-Glo, 40 h; series mostly up to 68.4 µM

SMILES	Potency
CC(C)(C)NCC(O)COc1cccc2c1C[C@H](O)[C@H](O)C2 (stereo partly specified)	inactive
CC(C)C(=O)OCCOc1ccccc1	inactive
CCC(=O)OCc1ccc(OC)cc1	inactive
Cc1ccc2c(c1)CCCN2	inactive
CCCCCCCCCCCCCCCC(=O)OCC	inactive
O=C1[C@@H]2[C@H]3CC[C@H](C3)[C@@H]2C(=O)N1CCCCN1CCN(c2ncccn2)CC1	inactive
C=CC(=O)NC(C)C	inactive
Nc1ccc(NC(=O)c2ccc(N)cc2)cc1	inactive
COc1ccc(C)cc1	inactive
CN=C(N)NC(=O)Nc1c(C)cccc1C	inactive
CC1=CC[C@@]23C[C@@H]1C(C)(C)[C@@H]2CC[C@H]3C	inactive
Cc1ccc(Cl)cc1N	inactive
C=CC(=O)O	inactive
CCN(CC)CCOc1ccccc1C(=O)CCc1ccccc1	26.6 µM (active)
O=[N+]([O-])c1ccc2ncccc2c1	inactive
CCCCCCOC(=O)CCCCC	inactive
O=c1[nH][nH]c(=O)c2cc([N+](=O)[O-])ccc12	inactive
CCCCCCCC(=O)Oc1c(Br)cc(C#N)cc1Br	inactive
COc1ccc(/C=C/C(=O)c2ccc(OC)cc2OC)cc1	16.8 µM (active)
CC(C)Cc1ccc(CC(=O)O)cc1	inactive
O=c1[nH]c2cc(C(F)(F)F)c(N3CCOCC3)cc2n(CP(=O)(O)O)c1=O	inactive
COC(CC(C)CCCC(C)(C)O)OC (stereo unspecified)	inactive
